# Laboratory results published in PubChem BioAssay (Tox21).
# Values without a mark were called inactive. Inconclusive results are not listed. A call without a number means that no potency is given here. Active and inactive are the calls of the source. Calls follow the shape of the dose curve; as a rule, active = well fitted curve in the direction sought with a large enough effect in the repeat runs; inconclusive = weak or mixed curves; inactive = no such curve, though single readings can be large; an effect the other way counts as inactive or inconclusive.
# Key:
# [1] = qHTS RealTime-Glo MT Cell Viability Assay in HepG2 cells - 40 hour (AID 1224870); also: nearly all actives have a fitted effect of over 50% in size
# Procedure, shortened: (§1)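 HepG2 cells (600/well) mixed with RealTime-Glo MT reagent, settled 5 h at 37 C/5% CO2 before compound addition. Nonlytic NanoLuc luminescence from viable-cell prosubstrate reduction read repeatedly during 40 h treatment at 37 C.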
# [2] = A CellTox Green Cytotoxicity Assay to monitor cytotoxicity in HEK293 cells - 40 hour (AID 1224871); also: nearly all actives have a fitted effect of over 45% in size
# Procedure, shortened: (§2)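 Dead-cell fluorescence measured kinetically: asymmetric cyanine dye, HEK293, 600 cells/well, 5 h settle, 23 nL cpd/DMSO, 37 C, reads 0–40 h every 8 h.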
# [3] = qHTS RealTime-Glo MT Cell Viability Assay in HEK293 cells - 16 hour (AID 1224872); also: nearly all actives have a fitted effect of over 50% in size; also: potency is read from the fitted curve at half-maximal effect
# Procedure, shortened: (§3)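 Cells + reagent dispensed (600 cells/well, HEK293) → 5 h at 37 C/5% CO2 → 23 nL compound in DMSO pinned → 40 h at 37 C → luminescence read at 0, 8, 16, 24, 32, 40 h.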
# [4] = qHTS RealTime-Glo MT Cell Viability Assay in HepG2 cells - 8 hour (AID 1224873); also: nearly all actives have a fitted effect of over 55% in size
# Procedure, shortened: as §1
# [5] = qHTS RealTime-Glo MT Cell Viability Assay in HEK293 cells - 40 hour (AID 1224874); conditions: RealTime-Glo luminescence; max response: hits give low values; also: nearly all actives have a fitted effect of over 50% in size; also: potency is read from the fitted curve at half-maximal effect
# Procedure, shortened: (§4)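 600 HEK293 cells per well, dispensed already mixed with RealTime-Glo MT reagents. Compound dosing came 5 h later. The same wells were read for luminescence at 0, 8, 16, 24, 32 and 40 h of exposure at 37 C.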
# [6] = A CellTox Green Cytotoxicity Assay to monitor cytotoxicity in HEK293 cells - 24 hour (AID 1224875); also: series mostly up to about 77 µM; nearly all actives have a fitted effect of over 45% in size
# Procedure, shortened: as §2
# [7] = A CellTox Green Cytotoxicity Assay to monitor cytotoxicity in HepG2 cells - 16 hour (AID 1224876); also: nearly all actives have a fitted effect of over 45% in size
# Procedure, shortened: (§5)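 First, HepG2 cells (600/well) mixed with reagent were plated; second, after 5 h at 37 C they received compounds via pintool; third, fluorescence was measured at 0 h through 40 h at 8 h intervals.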
# [8] = qHTS RealTime-Glo MT Cell Viability Assay in HepG2 cells - 32 hour (AID 1224877); also: nearly all actives have a fitted effect of over 55% in size
# Procedure, shortened: (§6)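 Real-time, nonlytic viability: 600 HepG2 cells/well mixed with NanoLuc enzyme plus prosubstrate; 5 h settle, compound (DMSO) added by pintool; luminescence monitored over 40 h at 37 C.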
# [9] = A CellTox Green Cytotoxicity Assay to monitor cytotoxicity in HepG2 cells - 40 hour (AID 1224879); also: nearly all actives have a fitted effect of over 40% in size
# Procedure, shortened: as §5
# [10] = qHTS RealTime-Glo MT Cell Viability Assay in HEK293 cells - 0 hour (AID 1224880); also: top concentration of the series differs between compounds; nearly all actives have a fitted effect of over 45% in size
# Procedure, shortened: as §4
# [11] = A CellTox Green Cytotoxicity Assay to monitor cytotoxicity in HepG2 cells - 0 hour (AID 1224882); also: nearly all actives have a fitted effect of over 35% in size
# Procedure, shortened: as §5
# [12] = A CellTox Green Cytotoxicity Assay to monitor cytotoxicity in HepG2 cells - 32 hour (AID 1224883); also: nearly all actives have a fitted effect of over 50% in size
# Procedure, shortened: as §5
# [13] = A CellTox Green Cytotoxicity Assay to monitor cytotoxicity in HEK293 cells - 8 hour (AID 1224884); also: nearly all actives have a fitted effect of over 35% in size
# Procedure, shortened: as §2
# [14] = qHTS RealTime-Glo MT Cell Viability Assay in HepG2 cells - 16 hour (AID 1224885); also: nearly all actives have a fitted effect of over 50% in size
# Procedure, shortened: as §6
# [15] = qHTS RealTime-Glo MT Cell Viability Assay in HEK293 cells - 24 hour (AID 1224886); also: nearly all actives have a fitted effect of over 50% in size; also: potency is read from the fitted curve at half-maximal effect
# Procedure, shortened: as §3
# [16] = qHTS RealTime-Glo MT Cell Viability Assay in HEK293 cells - 8 hour (AID 1224887); also: nearly all actives have a fitted effect of over 50% in size; also: potency is read from the fitted curve at half-maximal effect
# Procedure, shortened: as §4
# [17] = A CellTox Green Cytotoxicity Assay to monitor cytotoxicity in HEK293 cells - 16 hour (AID 1224888); also: nearly all actives have a fitted effect of over 35% in size
# Procedure, shortened: as §2
# [18] = qHTS RealTime-Glo MT Cell Viability Assay in HepG2 cells - 0 hour (AID 1224889); also: nearly all actives have a fitted effect of over 50% in size
# Procedure, shortened: as §6
# [19] = A CellTox Green Cytotoxicity Assay to monitor cytotoxicity in HepG2 cells - 24 hour (AID 1224878); also: nearly all actives have a fitted effect of over 45% in size
# Procedure, shortened: as §5
# [20] = A CellTox Green Cytotoxicity Assay to monitor cytotoxicity in HEK293 cells - 32 hour (AID 1224881); also: nearly all actives have a fitted effect of over 40% in size
# Procedure, shortened: as §2
structure (smiles),measurement,setting,value
CC1(C)CC(=O)CC(C)(C)N1,Potency,[1],inactive
same,Potency,[2],inactive
same,Potency,[3],inactive
same,outcome,[4],inactive
same,max response,[5],0.817%
same,Potency,[6],inactive
same,Potency,[7],inactive
same,Potency,[8],inactive
same,Potency,[9],inactive
same,Potency,[10],inactive
same,Potency,[11],inactive
same,Potency,[12],inactive
same,Potency,[13],inactive
same,outcome,[14],inactive
same,Potency,[15],inactive
same,Potency,[16],inactive
same,Potency,[17],inactive
same,Potency,[18],inactive
Cc1cccc(C)c1NC(=O)CN1CCCC1,Potency,[1],inactive
same,Potency,[2],inactive
same,Potency,[3],inactive
same,outcome,[4],inactive
same,max response,[5],8.7%
same,Potency,[6],inactive
same,Potency,[7],inactive
same,Potency,[8],inactive
same,Potency,[19],inactive
same,Potency,[10],inactive
same,Potency,[20],inactive
same,Potency,[11],inactive
same,Potency,[12],inactive
same,outcome,[14],inactive
same,Potency,[15],inactive
same,Potency,[16],inactive
same,Potency,[17],inactive
same,Potency,[18],inactive
O=[N+]([O-])c1ccccc1CCO,Potency,[1],inactive
same,Potency,[2],inactive
same,Potency,[3],inactive
same,outcome,[4],inactive
same,max response,[5],16.6%
same,Potency,[6],inactive
same,Potency,[7],inactive
same,Potency,[8],inactive
same,Potency,[9],inactive
same,Potency,[10],inactive
same,Potency,[20],inactive
same,Potency,[11],inactive
same,Potency,[12],inactive
same,Potency,[13],inactive
same,Potency,[15],inactive
same,Potency,[16],inactive
same,Potency,[17],inactive
same,Potency,[18],inactive
CC(Cc1ccccc1)(NC(=O)CN)c1ccccc1 (stereo unspecified),Potency,[1],inactive
same,Potency,[2],inactive
same,Potency,[3],inactive
same,outcome,[4],inactive
same,max response,[5],-3.14%
same,Potency,[6],inactive
same,Potency,[7],inactive
same,Potency,[8],inactive
same,Potency,[9],inactive
same,Potency,[10],inactive
same,Potency,[20],inactive
same,Potency,[11],inactive
same,Potency,[12],inactive
same,Potency,[13],inactive
same,outcome,[14],inactive
same,Potency,[15],inactive
same,Potency,[16],inactive
same,Potency,[17],inactive
same,Potency,[18],inactive
CCC(C(=O)O)c1ccc(N2Cc3ccccc3C2=O)cc1 (stereo unspecified),Potency,[1],inactive
same,Potency,[2],inactive
same,Potency,[3],inactive
same,outcome,[4],inactive
same,max response,[5],-1.19%
same,Potency,[6],inactive
same,Potency,[7],inactive
same,Potency,[8],inactive
same,Potency,[19],inactive
same,Potency,[9],inactive
same,Potency,[10],inactive
same,Potency,[11],inactive
same,Potency,[12],inactive
same,outcome,[14],inactive
same,Potency,[15],inactive
same,Potency,[16],inactive
same,Potency,[17],inactive
same,Potency,[18],inactive
CC(=O)CC/C=C(\C)CC/C=C(\C)CC/C=C(\C)CCC=C(C)C,Potency,[1],inactive
same,Potency,[2],inactive
same,Potency,[3],inactive
same,outcome,[4],inactive
same,max response,[5],4.5%
same,Potency,[6],inactive
same,Potency,[7],inactive
same,Potency,[8],inactive
same,Potency,[9],inactive
same,Potency,[10],inactive
same,Potency,[20],inactive
same,Potency,[11],inactive
same,Potency,[12],inactive
same,Potency,[13],inactive
same,Potency,[15],inactive
same,Potency,[16],inactive
same,Potency,[17],inactive
same,Potency,[18],inactive
Cc1c(-c2cccnc2)c2ccccc2n1CCCCC(=O)O,Potency,[1],inactive
same,Potency,[2],inactive
same,Potency,[3],inactive
same,outcome,[4],inactive
same,max response,[5],2.18%
same,Potency,[6],inactive
same,Potency,[7],inactive
same,Potency,[8],inactive
same,Potency,[19],inactive
same,Potency,[10],inactive
same,Potency,[20],inactive
same,Potency,[11],inactive
same,Potency,[12],inactive
same,Potency,[13],inactive
same,outcome,[14],inactive
same,Potency,[15],inactive
same,Potency,[16],inactive
same,Potency,[17],inactive
same,Potency,[18],inactive
CCOc1ccc(NC(C)=O)cc1N,Potency,[1],inactive
same,Potency,[2],inactive
same,Potency,[3],inactive
same,outcome,[4],inactive
same,max response,[5],3.81%
same,Potency,[6],inactive
same,Potency,[7],inactive
same,Potency,[8],inactive
same,Potency,[19],inactive
same,Potency,[9],inactive
same,Potency,[10],inactive
same,Potency,[11],inactive
same,Potency,[12],inactive
same,Potency,[13],inactive
same,Potency,[15],inactive
same,Potency,[16],inactive
same,Potency,[17],inactive
same,Potency,[18],inactive
OCCc1ccncc1,Potency,[1],inactive
same,Potency,[2],inactive
same,Potency,[3],inactive
same,outcome,[4],inactive
same,max response,[5],-8.09%
same,Potency,[6],inactive
same,Potency,[7],inactive
same,Potency,[8],inactive
same,Potency,[19],inactive
same,Potency,[9],inactive
same,Potency,[10],inactive
same,Potency,[11],inactive
same,Potency,[12],inactive
same,Potency,[13],inactive
same,outcome,[14],inactive
same,Potency,[15],inactive
same,Potency,[16],inactive
same,Potency,[17],inactive
same,Potency,[18],inactive
CC1(C)CC(O)CC(C)(C)N1[O],Potency,[1],inactive
same,Potency,[2],inactive
same,Potency,[3],inactive
same,outcome,[4],inactive
same,max response,[5],6.37%
same,Potency,[6],inactive
same,Potency,[7],inactive
same,Potency,[8],inactive
same,Potency,[10],inactive
same,Potency,[20],inactive
same,Potency,[11],inactive
same,Potency,[12],inactive
same,Potency,[13],inactive
same,outcome,[14],inactive
same,Potency,[15],inactive
same,Potency,[16],inactive
same,Potency,[18],inactive
Cc1ccc2c(Cl)cc(Cl)c(O)c2n1,Potency,[1],inactive
same,Potency,[2],inactive
same,Potency,[3],inactive
same,outcome,[4],inactive
same,max response,[5],-5.73%
same,Potency,[6],inactive
same,Potency,[7],inactive
same,Potency,[8],inactive
same,Potency,[19],inactive
same,Potency,[10],inactive
same,Potency,[20],inactive
same,Potency,[11],inactive
same,Potency,[12],inactive
same,outcome,[14],inactive
same,Potency,[15],inactive
same,Potency,[16],inactive
same,Potency,[17],inactive
same,Potency,[18],inactive
CC(C)(C)N,Potency,[1],inactive
same,Potency,[2],inactive
same,Potency,[3],inactive
same,outcome,[4],inactive
same,max response,[5],1.55%
same,Potency,[6],inactive
same,Potency,[7],inactive
same,Potency,[8],inactive
same,Potency,[9],inactive
same,Potency,[10],inactive
same,Potency,[20],inactive
same,Potency,[11],inactive
same,Potency,[12],inactive
same,Potency,[13],inactive
same,outcome,[14],inactive
same,Potency,[15],inactive
same,Potency,[16],inactive
same,Potency,[17],inactive
same,Potency,[18],inactive
Cc1nc2sccn2c(=O)c1CCN1CCC(=C(c2ccc(F)cc2)c2ccc(F)cc2)CC1,Potency,[1],inactive
same,Potency,[2],inactive
same,Potency,[3],3.01 µM (active)
same,outcome,[4],inactive
same,Potency,[5],4.25 µM (active)
same,Potency,[6],inactive
same,Potency,[7],inactive
same,Potency,[8],inactive
same,Potency,[19],inactive
same,Potency,[20],inactive
same,Potency,[11],inactive
same,Potency,[12],inactive
same,Potency,[13],inactive
same,outcome,[14],inactive
same,Potency,[15],3.38 µM (active)
same,Potency,[16],3.01 µM (active)
same,Potency,[17],inactive
same,Potency,[18],inactive
O=C(OCCOCCOCCOC(=O)c1ccccc1)c1ccccc1,Potency,[1],inactive
same,Potency,[2],inactive
same,Potency,[3],inactive
same,outcome,[4],inactive
same,max response,[5],13.2%
same,Potency,[6],inactive
same,Potency,[7],inactive
same,Potency,[8],inactive
same,Potency,[10],inactive
same,Potency,[20],inactive
same,Potency,[11],inactive
same,Potency,[13],inactive
same,outcome,[14],inactive
same,Potency,[15],inactive
same,Potency,[17],inactive
same,Potency,[18],inactive
CC(C(=O)O)c1ccc(/C=C2\CCCCC2=O)cc1 (stereo unspecified),Potency,[1],inactive
same,Potency,[2],inactive
same,Potency,[3],inactive
same,outcome,[4],inactive
same,max response,[5],21%
same,Potency,[6],inactive
same,Potency,[7],inactive
same,Potency,[8],inactive
same,Potency,[19],inactive
same,Potency,[10],inactive
same,Potency,[11],inactive
same,Potency,[12],inactive
same,Potency,[13],inactive
same,outcome,[14],inactive
same,Potency,[15],inactive
same,Potency,[16],inactive
same,Potency,[17],inactive
same,Potency,[18],inactive
